RORgamma inh: qHTS for inhibitors of ROR gamma transcriptional activity; Nuclear receptor ROR-gamma (Mus musculus), P51450; AID 2551, 2010; Drosophila S2 Gal4-RORgamma UAS-luciferase reporter, 20 h; 310,000 tested, 5.4% active; Potency, µM (highest dose often 53.6 µM), for the others: at the top dose activity change, negative = inhibition, usual class: inhibitors; also: nearly all actives have a fitted effect of over 60% in size
Target sequence (P51450 whole entry, looked up, the tested form may be a part): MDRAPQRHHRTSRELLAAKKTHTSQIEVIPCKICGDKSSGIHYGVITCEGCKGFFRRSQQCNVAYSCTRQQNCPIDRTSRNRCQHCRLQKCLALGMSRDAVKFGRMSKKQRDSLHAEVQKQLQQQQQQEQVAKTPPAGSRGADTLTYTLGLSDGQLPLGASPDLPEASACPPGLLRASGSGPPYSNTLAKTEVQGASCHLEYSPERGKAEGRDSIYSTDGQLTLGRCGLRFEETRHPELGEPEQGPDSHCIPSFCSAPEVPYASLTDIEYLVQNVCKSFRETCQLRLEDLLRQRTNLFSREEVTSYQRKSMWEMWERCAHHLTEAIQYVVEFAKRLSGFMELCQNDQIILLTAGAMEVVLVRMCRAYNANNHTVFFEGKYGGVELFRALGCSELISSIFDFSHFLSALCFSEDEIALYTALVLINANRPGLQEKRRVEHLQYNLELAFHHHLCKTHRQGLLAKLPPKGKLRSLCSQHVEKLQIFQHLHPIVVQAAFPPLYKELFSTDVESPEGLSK
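ROR gamma transcriptional activity was tracked as Gal4-UAS luciferase output in stably transfected Drosophila Schneider cells, with compound added 1 hr before 700 uM copper sulfate induction and a 20 hr ambient-temperature incubation.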
Gal4-VP16 FLuc: VP16 counterscreen qHTS for inhibitors of ROR gamma transcriptional activity; AID 2546, 2010; Drosophila S2 Gal4-VP16 UAS-luciferase, luminescence, 20 h; Potency, µM (doses to about 53.6 µM), for the others: top-dose activity, negative = inhibition, actives largely listed as inhibitors; 310,000 tested, 3.5% active;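 also: Gal4-VP16 expression switched on by copper sulfate through the metallothionein promoter; nearly all actives have a fitted effect of over 50% in size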
Luc counter: Counterscreen for Luciferase (Kinase-Glo TM) Inhibition. Kinase-Glo luciferase, ATP luminescence, 8 min. 200,000 tested, 0.28% active. AID 1379, 2008. Luciferin 4-monooxygenase (Photuris pensylvanica), Q27757. Potency, µM (doses to about 38.3 µM), without a hit: top-dose activity change, negative = inhibition, actives largely listed as inhibitors; also: nearly all actives have a fitted effect of over 60% in size
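Compounds were added to a substrate mix at pH 7.2 (50 mM imidazole, 10 uM ATP, within the enzyme's linear range), followed by Kinase-Glo detection reagent; luminescence was measured after 8 minutes at ambient temperature.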
An asterisk follows results filed as active; ? = inconclusive; nt = not tested or not shown; [ ] = remark or other dose. Rows were chosen to be rich in hits. Some 6.4% of all compounds tested hit in one or more screens of this group. Calls follow the shape of the dose curve; as a rule, active = well fitted curve in the direction sought with a large enough effect; inconclusive = small, poorly fitted or top-dose-only effect, or another doubt; inactive = no such curve, though single readings can be large; an effect the other way counts as inactive or inconclusive. % is scaled to controls: 0 for no effect and ±100 for the full control effect; potency is read from the fitted curve at half-maximal effect.

SMILES	RORgamma inh	Gal4-VP16 FLuc	Luc counter
COCCCn1c(=S)[nH]c2sc3c(c2c1=O)CCCC3	0.79µM*	1µM*	nt
C=CCN=c1scc(-c2ccccc2)n1/N=C/c1ccccn1	5µM*	10µM*	-1%
O=C1CCC(C(=O)N2CCCC2)CN1Cc1cccc(C(F)(F)F)c1 (stereo not given)	0%	16%	nt
O=C(Nc1nc(-c2ccccn2)cs1)c1cccc(-n2cnnn2)c1	5µM*	-5%	nt
Cc1cc(C)cc(NC(=S)N2CCN(c3ccc(F)cc3)CC2)c1	7.1µM*	-25%	5%
Cc1csc(NC(=O)c2cc[n+]([O-])cc2)n1	14%	-22%	-2%
COc1cc2c(cc1OC)C(C)N(C(=O)c1cc3c(=O)oc4ccc(C)cc4c3s1)CC2 (stereo not given)	10µM*	-21%	1%
CCOC(=O)CCN1C(=O)[C@H]2[C@H]3[C@H](O)[C@H](O)C/C(=N/OC/C=C(\C)CCC=C(C)C)[C@@H]3CC[C@@H]2C1=O	11%[10 µM]	-8%[10 µM]	nt
O=C(N/N=C/c1ccc(OCc2ccc(F)cc2)cc1)c1ccccc1	32%	-11%	3%
O=C(COC(=O)C1CCC(N2C(=O)C3C4CCC(C4)C3C2=O)CC1)c1ccc(F)cc1 (stereo not given)	5%	-4%	nt
Cc1ccccc1OCC(=O)OC(C(=O)c1ccccc1)c1ccccc1 (stereo not given)	-4%	1%	1%
CC(C)CC(=O)Nc1ccc(-c2nnn(CC(=O)NCc3ccco3)n2)cc1	2%	-2%	2%
O=C(CCc1ccc(S(=O)(=O)N2CCOCC2)cc1)N1CCc2ccccc2C1	-2%	3%	-2%
O=c1[nH]c(NNC(=S)NC2CCCCC2)nc2c1C1(CCCC1)Cc1ccccc1-2	2.8µM*	25µM*	nt
C=CCOc1ccccc1CN1CCC(n2nccc2NC(=O)c2ccccc2)CC1	-2%	4%	nt
CC1Cn2c(nc(=O)c3c2NCN(CCc2ccccc2)C3)S1 (stereo not given)	-5%	4%	3%
O=C(Oc1coc(CSc2ncccn2)cc1=O)c1cccc([N+](=O)[O-])c1	-27%	3%	3%
CCCC(=O)NC(Nc1cc(C(F)(F)F)ccc1Cl)C(Cl)(Cl)Cl (stereo not given)	?	10µM*	nt
CC(C)C[C@H](NC(=O)c1nc[nH]c1C(=O)NCc1ccc(CNC(=O)OC(C)(C)C)cc1)C(=O)OCc1ccccc1	11µM*	?	nt
CCn1nnnc1NCc1c(OC)ccc2ccccc12	1%	4%	-2%
O=C(c1ccc(Br)o1)N1CCc2ccccc21	-23%	?	?
Cc1ccc(-c2nn(-c3ccccc3)cc2C2SCC(=O)N2Cc2ccccc2)o1 (stereo not given)	11µM*	?	0%
Cc1ccc(S(=O)(=O)NCCn2cnc([N+](=O)[O-])n2)cc1	-23%	-2%	nt
Cc1ccc(S(=O)(=O)Nc2cccc(-c3ccc(N4CCCCCC4)nn3)c2)cc1	13%	-6%	nt
O=C(N/N=C/c1c[nH]c2ccccc12)c1ccncc1	?	?	-6%
SMILES	RORgamma inh	Gal4-VP16 FLuc	Luc counter
Cn1c(CC(=O)c2ccc(Br)cc2)[n+](C)c2ccccc21	9%	-10%	0%
Cc1ccc(OCc2cc(C(=O)NC(C)Cc3cccnc3)no2)cc1C (stereo not given)	?	-14%	nt
Cc1ccccc1OCC(=O)N/N=C/c1ccccn1	14µM*	7%	-2%
C=CCn1c(=S)[nH]c2scc(-c3ccc(C)o3)c2c1=O	0.28µM*	1.3µM*	0%
CC1=C/C(=N\OS(=O)(=O)c2ccccc2)C(C)=CC1=O	1.1µM*	2.5µM*	-3%
COC(=O)c1sc(NC(=S)NC(=O)c2ccc(F)cc2)nc1C	0%	-5%[10 µM]	1%
Nc1ccc(C(=O)N2N=C(c3ccc(F)cc3)CC2(O)C(F)(F)F)cc1 (stereo not given)	?	-23%	nt
CC(=O)c1ccc(NC(=O)C[n+]2cccc(C)c2)cc1	1%	-9%	nt
O=C(NCc1ccco1)c1cc(-c2cccc(Cl)c2)on1	?	-19%	-2%
Cc1ccc(S(=O)(=O)N2CCCCC2C(=O)N(C)c2ccccc2)cc1 (stereo not given)	-15%	2%	nt
OCCNCc1cccc(OCc2ccc(Cl)cc2)c1	4%	15%	2%
N=c1c2cn[nH]c2nc(SCC(=O)c2ccc(Br)cc2)n1-c1ccc(Br)cc1	-1%	-13%	6%
NS(=O)(=O)c1cccc(NC(=O)COC(=O)CCCc2c[nH]c3ccccc23)c1	10%	-6%	-4%
Cc1[nH]n(-c2cccc(Cl)c2)c(=O)c1C=NCC(C)C	39%	-13%	-1%
CCC1(C)Cc2ccccc2-c2nc(NCCCO)[nH]c(=O)c21 (stereo not given)	-4%	-9%	nt
CC1(C)Cc2c(sc3c2c(=N)n(Cc2ccco2)c(=O)n3Cc2ccccc2)CO1	-39%	?	3%
COc1cc(NC(=S)NCc2ccco2)cc(OC)c1	5.6µM*	4%[0.365 µM]	1%
CCOC(=O)c1sc(-c2ccc(C)cc2)c(C#N)c1C	16%	5%	-3%
CC(C1CC2CCC1C2)n1c(-c2cccs2)n[nH]c1=S (stereo not given)	0.79µM*	?	nt
Clc1ccc(C2CC(c3cccs3)n3ncnc3N2)c(Cl)c1 (stereo not given)	11µM*	?	nt
CCCCc1nc2c(c3c1C[C@H](C)OC3)CN(C(=O)c1cccnc1)CC2	nt	nt	-3%[7.66 µM]
O=C1CCCC(O)=C1C1C2=C(CCCC2=O)OC2=C1C(=O)CCC2	-6%	-8%	0%
COc1ccc(CCNC(=O)c2c(-c3ccccc3Cl)noc2C)cc1	10%	11%	1%
Cc1nnsc1C(=O)N/N=C/c1ccc2ccccc2c1O	4.5µM*	2.8µM*	nt

Assay outcomes as filed in PubChem.
